Assay results reported in PubChem BioAssay (Tox21).
Inconclusive results are not listed. Activity calls are given as the source filed them. Unless noted, calls follow the shape of the dose curve; as a rule, active = well fitted curve in the direction sought with a large enough effect in the repeat runs; inconclusive = weak or mixed curves; inactive = no such curve, though single readings can be large; an effect the other way counts as inactive or inconclusive.

Columns and labels:
[1] = qHTS assay to identify small molecule agonists of the vitamin D receptor (VDR) signaling pathway - cell viability counter screen (AID 743224); also: series mostly up to about 63 µM; nearly all actives have a fitted effect of over 50% in size
Procedure, shortened: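 Cells: VDR-bla, 2,000/well, settled 4 h. Treatment: compounds in DMSO, 16 h, 37C/5% CO2. Readout: CellTiter-Glo luminescence after 30 min RT.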

[2] = qHTS assay to identify small molecule antagonists of the vitamin D receptor (VDR) signaling pathway - cell viability counter screen (AID 743225); also: nearly all actives have a fitted effect of over 50% in size
Procedure, shortened: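 HEK293T VDR-bla; cpd + 1a,25-(OH)2D3 3 nM final, 16 h 37C/5% CO2; B/G FRET substrate 2 h RT; then CellTiter-Glo 30 min RT, luminescence.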

[3] = qHTS assay to identify small molecule agonists of the NFkB signaling pathway - cell viability counter screen (AID 1159515; calls by dose curve; also: series mostly up to about 61 µM; nearly all actives have a fitted effect of over 55% in size)
Procedure, shortened: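 Cells are seeded (2,000 NFkB-bla ME-180 per well), rested overnight, and dosed with DMSO-dissolved compounds for 5 hr at 37 C. Viability is then read by CellTiter-Glo luminescence after 30 min at room temperature.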

[4] = qHTS assay to identify small molecule agonists of the endoplasmic reticulum stress response signaling pathway (AID 1159516; active = well fitted activation curve with a large enough effect in the signal ratio in the repeat runs, not every such curve was filed as active; the % refers to the signal ratio)
Procedure, shortened: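 Cells are seeded at 1,500 per well and incubated overnight. Compounds in DMSO are added for 5 hr at 37 C, then beta-lactamase FRET substrate for 2 hr at room temperature, and fluorescence at 460 and 530 nm is measured.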

[5] = qHTS assay to identify small molecule agonists of the endoplasmic reticulum stress response signaling pathway - cell viability counter screen (AID 1159517; calls by dose curve;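 also: HeLa cells carrying an ER stress response element beta-lactamase reporter; series mostly up to about 61 µM; nearly all actives have a fitted effect of over 50% in size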)
Procedure, shortened: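 Cytotoxicity of test compounds toward ESRE-bla HeLa cells was assessed after 5 hr exposure. The luminescent CellTiter-Glo signal was measured 30 min after reagent addition.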

[6] = qHTS assay to identify small molecule antagonists of the retinoid-related orphan receptor gamma (ROR-gamma) signaling pathway - cell viability counter screen (AID 1159520); also: nearly all actives have a fitted effect of over 50% in size
Procedure, shortened: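 Tet-on ROR gamma CHO cells (1,000/well) were plated 4 hr, given compounds in DMSO for 2 hr at 37 C, then induced with 1 uM final doxycycline for 16 hr. Viability was read as ATP by CellTiter-Glo luminescence after 30 min.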

[7] = biological target: Nuclear receptor ROR-gamma (Homo sapiens) (UniProt P51449); experiment: qHTS assay to identify small molecule antagonists of the retinoid-related orphan receptor gamma (ROR-gamma) signaling pathway (AID 1159521)
Procedure, shortened: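 Cells were plated, rested 4 h at 37 C, exposed to compounds for 2 h, then given 1 uM final doxycycline hyclate to induce RORγ expression. After 16 h, ONE-Glo luminescence from the ROR response element reporter was measured.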

[8] = qHTS assay to identify small molecule agonists of the AP-1 signaling pathway - cell viability counter screen (AID 1159525; calls by dose curve; also: nearly all actives have a fitted effect of over 55% in size)
Procedure, shortened: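 Each titration point was normalised to DMSO and tetra n-octyl ammonium bromide controls. The read was Cell Titer Glo luminescence after 30 min at RT, following 5 h compound exposure of ME-180 AP-1-bla cells at 37 °C.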

[9] = qHTS assay to identify small molecule agonists of the AP-1 signaling pathway (AID 1159526; calls by dose curve)
[10] = biological target: Retinoic acid receptor RXR-alpha (Homo sapiens) (UniProt P19793); experiment: qHTS assay to identify small molecule agonists of the RXR signaling pathway (AID 1159527; calls by dose curve; also: nearly all actives have a fitted effect of over 35% in size)
Procedure, shortened: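 Cells plated at 2,000/well, rested 5 hr at 37 C, pin-dosed with DMSO compound solutions, incubated 16 hr, then loaded with B/G FRET substrate for 2 hr at RT before dual-emission fluorescence reading.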

[11] = qHTS assay to identify small molecule agonists of the RXR signaling pathway - cell viability counter screen (AID 1159529)
Procedure, shortened: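 Steps: seed RXR-alpha-UAS-bla HEK 293T cells in assay medium containing 2% charcoal-stripped FBS; incubate 5 hr; add compounds in DMSO; incubate 16 hr at 37 C; after the bla read, add CellTiter-Glo and read luminescence at 30 min.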

[12] = qHTS assay to identify small molecule antagonists of the retinoid acid receptor (RAR) signaling pathway - cell viability counter screen (AID 1159551); also: nearly all actives have a fitted effect of over 35% in size
Procedure, shortened: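 Cells (C3RL4) are plated, incubated overnight, dosed with compound in DMSO, then given retinol at 1 uM final. After 6 h at 37 C, CellTiter-Glo is added and luminescence read following 30 min at room temperature.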

[13] = qHTS assay to identify small molecule agonists of the retinoic acid receptor (RAR) signaling pathway (AID 1159553)
Procedure, shortened: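 Seed C3RL4 reporter cells at 1,000 per well and incubate overnight at 37 C. Add compounds in DMSO, incubate 6 hr. Add luciferase reagent, wait 30 min at room temperature, read luminescence.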

[14] = qHTS assay to identify small molecule antagonists of the retinoic acid receptor (RAR) signaling pathway (AID 1159552; also: nearly all actives have a fitted effect of over 50% in size)
Procedure, shortened: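 Retinol at 1 uM final stimulated RARE-luciferase expression in C3RL4 cells exposed to test compounds for 6 hr at 37 C. Reduced luminescence, read 30 min after detection reagent, indicated pathway antagonism.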

Measured: Potency

Chain of Retinoic acid receptor RXR-alpha (Homo sapiens) (P19793 whole entry, looked up): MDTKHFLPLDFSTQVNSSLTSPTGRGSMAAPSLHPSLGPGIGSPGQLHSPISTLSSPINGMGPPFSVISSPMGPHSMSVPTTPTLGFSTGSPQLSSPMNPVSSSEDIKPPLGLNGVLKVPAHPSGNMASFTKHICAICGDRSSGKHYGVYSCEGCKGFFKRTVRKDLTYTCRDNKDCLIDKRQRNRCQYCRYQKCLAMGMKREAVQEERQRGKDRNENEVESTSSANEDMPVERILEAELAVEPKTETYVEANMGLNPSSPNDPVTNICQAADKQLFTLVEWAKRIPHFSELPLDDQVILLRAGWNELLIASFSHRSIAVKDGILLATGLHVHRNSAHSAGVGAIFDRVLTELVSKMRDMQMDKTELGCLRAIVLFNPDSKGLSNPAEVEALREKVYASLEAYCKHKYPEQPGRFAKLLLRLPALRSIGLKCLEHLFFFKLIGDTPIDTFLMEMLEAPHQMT

O=S(=O)(O)c1cccc2c(S(=O)(=O)O)cccc12
not listed: [14]
inactive: all other assays above

COc1ccc2cc1Oc1cc3c(cc1OC)CC[N+](C)(C)[C@H]3Cc1ccc(cc1)Oc1c(OC)c(OC)cc3c1[C@@H](C2)[N+](C)(C)CC3
not listed: [14]
inactive: all other assays above

CCC1C(=O)OCC1Cc1cncn1C (stereo not drawn)
inactive: all assays above

CCOC(=O)COC(=O)c1ccccc1C(=O)OCC
not listed: [13] | [14]
inactive: all other assays above

C=CC(C)(CCC=C(C)C)OC(=O)CC (stereo not drawn)
not listed: [13] | [14]
inactive: all other assays above

Cc1onc(-c2c(Cl)cccc2Cl)c1C(=O)Cl
not listed: [13] | [14]
inactive: all other assays above

CC(C#N)(CCC(=O)O)N=NC(C)(C#N)CCC(=O)O (stereo not drawn)
not listed: [13] | [14]
inactive: all other assays above

CCCCCC(C)N (stereo not drawn)
not listed: [13] | [14]
inactive: all other assays above

CCCOC(=O)CC
not listed: [13] | [14]
inactive: all other assays above

c1ccc2sc(SN3CCOCC3)nc2c1
not listed: [13] | [14]
inactive: all other assays above

O=C(O)Cc1csc(-c2ccc(Cl)cc2)n1
not listed: [13] | [14]
inactive: all other assays above

CC(C)c1ccc2ncccc2c1
not listed: [2] | [13] | [14]
inactive: all other assays above

CCOc1ccc2nc(S(N)(=O)=O)sc2c1
not listed: [13] | [14]
inactive: all other assays above

COc1cc(C(=O)OC(COCCC(C)C)CN2CCOCC2)cc(OC)c1OC (stereo not drawn)
not listed: [13] | [14]
inactive: all other assays above

COc1cc(C)nc(-n2nc(C)cc2OC)n1
not listed: [13] | [14]
inactive: all other assays above

O=C(c1ccccc1)C1(O)CCCCC1
not listed: [13] | [14]
inactive: all other assays above

CCOC(=O)CCC(=O)OCC
not listed: [13] | [14]
inactive: all other assays above

c1ccc(Cc2ccccc2)cc1
not listed: [13] | [14]
inactive: all other assays above

CCCCOCCOC(=O)CCCCCCCCC(=O)OCCOCCCC
not listed: [13] | [14]
inactive: all other assays above

NC(=O)N1c2ccccc2CC(=O)c2ccccc21
not listed: [13] | [14]
inactive: all other assays above
